# PubChem BioAssay
# Active and inactive are the calls of the source.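 Rule for the calls, unless noted: active = compounds that lower viability of the colon cancer cells in the luminescence readout, with no numeric limit stated; inactive = the rest.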
# Columns and labels:
# [1] = stimulators of nuclear beta-catenin in C2C12, primary screen, imaging, WNT3A-conditioned medium, mouse C2C12, NPC library (AID 1117326; in the data active = nuclear beta-catenin stimulation mostly above about 4.2%, no sharp cut-off; inactive = mostly below about 10%; note: reference of the scale not given here); conditions: stronger effect = higher value
# [2] = stimulators of insulin release from INS-1E, primary screen, cell-based, 5 mM glucose, NPC library (AID 1117329;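 active = compound raises insulin release from rat beta cells at 5 mM glucose, no numeric limit stated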; note: reference of the scale not given here); conditions: rat INS-1E insulin secretion, at 10 µM, stronger effect = higher value
# [3] = growth inhibition of GSK3B-pretreated HCT116 cells – cell-based, CellTiter-Glo, 0.2 to 20 µM (AID 1117336;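 active = compounds lowering colon cancer cell viability after pretreatment blocking the GSK3B kinase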); conditions: HCT116 viability after GSK3B inhibitor, at 20 µM, stronger effect = higher value
# [4] = inhibition of endothelial tube formation, primary screen, imaging, VEGF stimulated, CD31 staining, tube area, NPC library (AID 1117340;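 active = compound that reduces growth-factor-driven endothelial tube area in a mixed cell culture, no cutoff stated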); conditions: VEGF-stimulated ADSC/ECFC co-culture, at 10 µM, stronger effect = higher value
# [5] = glucagon-like peptide 1 release enhancers, primary assay, NCI-H716 cell line, NPC library (AID 1117341;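 active = compound raises GLP1 secretion from the human gut endocrine cells, with no numeric limit stated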; note: reference of the scale not given here); conditions: NCI-H716 cells, at 10 µM, stronger effect = higher value
# [6] = HCT116 colon cancer cell growth inhibition, primary screen, CellTiter-Glo luminescence, NPC library (AID 1117342;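 active = compounds that lower survival of HCT116 colon cancer cells in the luminescence readout, no numeric limit stated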); conditions: at 20 µM (top of the series)
# [7] = CellTiter-Glo luminescent readout of SW480 viability loss, NPC library primary (AID 1117343); conditions: CellTiter-Glo luminescence; at 20 µM (top of the series)
# [8] = decreased DLD-1 cellular survival, CellTiter-Glo luminescent readout, NPC compound collection, primary HTS (AID 1117346;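 active = compounds that lower survival of DLD-1 colon cancer cells in the luminescence readout, no cutoff given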); conditions: DLD-1 viability, CellTiter-Glo luminescence; at 20 µM (top of the series)
SMILES,nuclear beta-catenin stimulation ([1]; at 10 µM),"nuclear beta-catenin stimulation ([1]; stimulation, at 2 µM)",insulin secretion stimulation [2],viability decrease [3],tube area decrease [4],GLP1 secretion stimulation [5],inhibition of viability [6],viability decrease (inhibition) [7],viability decrease (inhibition) [8]
NCCNc1cccc2ccccc12,1.9% (inactive),1.1%,1.9% (inactive),-5.55% (inactive),-35.7% (inactive),0.6% (inactive),17.2% (inactive),51.5% (active),7.9% (inactive)
CN1CCC[C@@H]1c1cccnc1,-0.7% (inactive),1.5%,1.5% (inactive),-2.3% (inactive),12.5% (inactive),3.1% (inactive),-5.8% (inactive),25.8% (inactive),-23.3% (inactive)
NNc1nnc(NN)c2ccccc12,3.3% (inactive),1.4%,-1.8% (inactive),-0.85% (inactive),40.1% (active),-3.3% (inactive),22.6% (inactive),22.7% (inactive),6.6% (inactive)
NC(=O)C(=O)N/N=C/c1ccc([N+](=O)[O-])o1,4.5% (inactive),1.5%,-3.3% (inactive),17.6% (inactive),28.8% (inactive),-1.5% (inactive),0.3% (inactive),89.2% (active),23.6% (inactive)
C[C@@H](N)C(=O)O,1.4% (inactive),0%,-2.7% (inactive),9% (inactive),15.4% (inactive),5.9% (inactive),11.2% (inactive),44.4% (inactive),20.8% (inactive)
CCCCCOc1ccccc1/C(=C\SC)n1ccnc1,0.8% (inactive),-0.3%,3.4% (inactive),-71.1% (inactive),30.4% (inactive),3.8% (inactive),61.1% (active),79.6% (active),99.5% (active)
COc1cc(/C=C/C(=O)O[C@H]2CC[C@]34C[C@]35CC[C@]3(C)[C@@H]([C@H](C)CCC=C(C)C)CC[C@@]3(C)[C@@H]5CC[C@H]4C2(C)C)ccc1O,-1.5% (inactive),-1.7%,7.6% (inactive),2.6% (inactive),-12.4% (inactive),0.5% (inactive),10% (inactive),-10.1% (inactive),-6.9% (inactive)
Cc1onc(-c2ccccc2Cl)c1C(=O)Cl,-1.6% (inactive),-0.5%,0.3% (inactive),-16.4% (inactive),0.4% (inactive),0.1% (inactive),0.4% (inactive),26.4% (inactive),14.3% (inactive)
CO[C@@H]1[C@@H](O[C@@H]2O[C@H](C)[C@@H](O[C@H]3C[C@@](C)(O)[C@@H](O)[C@H](C)O3)[C@H](N(C)C)[C@H]2O)[C@@H](CC=O)C[C@@H](C)[C@@H](O[C@@H]2CC[C@H](N(C)C)[C@@H](C)O2)/C=C/C=C/C[C@@H](C)OC(=O)C[C@H]1OC(C)=O,-0.1% (inactive),-1.2%,3.3% (inactive),0.2% (inactive),3% (inactive),9.9% (inactive),23.2% (inactive),59.8% (active),18.7% (inactive)
CC(C)C(=O)OCc1cccc(OC(=O)[C@@H]2N3C(=O)[C@@H](NC(=O)Cc4ccccc4)[C@H]3SC2(C)C)c1,0.9% (inactive),-0.1%,2.2% (inactive),117% (active),-4.7% (inactive),3.4% (inactive),123% (active),60.1% (active),10.1% (inactive)
NS(=O)(=O)c1cc2c(cc1Cl)CN(C1CCCCC1)C2=O,-0.9% (inactive),-0.3%,-0.2% (inactive),-0.4% (inactive),-3.4% (inactive),1.4% (inactive),-2.17% (inactive),-0.2% (inactive),-3.8% (inactive)
CC(=O)OC[C@H]1O[C@@H](OC(C)=O)[C@H](OC(C)=O)[C@@H]1OC(C)=O,-0.3% (inactive),-1.5%,-1.25% (inactive),-0.8% (inactive),9.6% (inactive),-1.3% (inactive),12.6% (inactive),13.1% (inactive),4.4% (inactive)
Cc1cc(N)c2cc(NC(=O)Nc3ccc4nc(C)cc(N)c4c3)ccc2n1,2.4% (inactive),-2.2%,8.1% (inactive),54.4% (active),-0.3% (inactive),32.3% (active),64% (active),144% (active),94.2% (active)
Cc1ncc(CO)c(CN)c1O,1.3% (inactive),2.3%,0.6% (inactive),4.25% (inactive),-13.4% (inactive),0.1% (inactive),-3.2% (inactive),91.3% (active),9.5% (inactive)
CCCCN=C(N)N=C(N)N,2.9% (inactive),0.9%,-1.1% (inactive),-10.8% (inactive),3.5% (inactive),2.1% (inactive),3.4% (inactive),54.5% (active),-0.2% (inactive)
